Data reported in PubChem BioAssay (NCATS).
Results filed as inconclusive are left out. Where a call stands in place of a potency, no number is given. Activity calls are given as the source filed them. Calls come from the whole dose curve; as a rule, active = well fitted cell-killing curve with a large enough effect; inconclusive = small, poorly fitted or top-dose-only effect, or effect the other way; inactive = flat fitted curve, though single readings scatter.

Each compound was assayed on CAOV3 (assay: Primary qHTS to identify gynecologic anti-cancer compounds using libraries of approved drugs and bioactive compounds (AID 1345084; note: nearly all actives have a fitted effect of over 55% in size)). Conditions: Gynecologic cancer cell panel viability, ATPlite luminescence, 48 h; series mostly up to 57.5 µM.
Text: National Center for Advancing Translational Sciences [NCATS] Assay Overview: Chemotherapeutic drug responses vary from cancer to cancer and from patient to patient. These variations could be caused by a number of factors including patient genomic background, tumor mutations, tumor heterogeneity, and aspects of drug treatment. Chemotherapeutic drug resistance is also a common issue and can lead to ineffective treatment and patient death. Here we have profiled the cell killing effects of thousands of compounds to characterize the responses in three gynecological cancers, identify cancer-selective compounds, and understand the diversity of responses to these compounds from pan-cancer suppressors to single cell line selective compounds. In this assay, we screened a 7,914 compound drug library that included approved drug and bioactive compounds in six ovarian, three cervical, and […] placental cancer cell lines using the ATPlite assay for cell viability. […] The cervical cancer cell lines included HeLa, Ca Ski, and C-33 A. The placental cancer cell lines included JEG-3. HEK 293T cells were used as the control cell line to determine the selectivity index. ATPlite is a luminescence based assay reliant on the conversion of a luciferase substrate to light in the presence of ATP. As a cytotoxic compound will suppress growth and decrease the number of cells, the concentration of ATP will decrease, and less light signal will be detected in the well.
Assay Protocol Summary: 1,000 cells in 4 uL of media were dispensed into white, solid bottom 1536-well plates using a Multidrop Combi (Thermo Scientific). The Assay plates were incubated for 16 hours at 37 C with 5% CO2 in assay plates, followed by the addition of 23 nL of DMSO or drug dissolved in DMSO. Each compound was assayed in five concentrations (0.092, 0.46, 2.3, 11.5, and 57.5 uM), using the automated Wako 1536 Pin Tool workstation and incubated at 37 C with 5% CO2 48 hours. 4 uL of ATPlite, the ATP monitoring reagent, was then added to the each well of the assay plates using the Multidrop Combi reagent dispenser followed by incubation for 15 minutes at room temperature. The resulting luminescence was measured using the ViewLux plate reader.
Potency is the fitted concentration of half-maximal effect.

Row | SMILES | Potency | activity change, negative = cytotoxicity
1 | O=C1O[C@H](CO)[C@@H](O)[C@H](O)[C@H]1O | inactive | 
2 | C[C@@H]1CCN(C(=O)[C@H](CCCN=C(N)N)NS(=O)(=O)c2cccc3c2NC[C@H](C)C3)[C@@H](C(=O)O)C1 | inactive | 
3 | C#CCN(C)Cc1ccccc1 | inactive | 
4 | COc1ccc2[nH]c(S(=O)Cc3ncc(C)c(OC)c3C)nc2n1 (stereo not given) | inactive | 
5 | C[C@@H](O)[C@H](N)C(=O)O | inactive | 
6 | Nc1ncnc2c1ncn2[C@@H]1O[C@H](CO)[C@@H](O)[C@H]1O | inactive | 
7 | C[C@]12CC[C@@H]3c4ccc(O)cc4CC[C@H]3[C@@H]1CC[C@@H]2OC(=O)CCC1CCCC1 | inactive | 
8 | COc1ccc2c(c1)C(=O)N(CCc1ccc(S(=O)(=O)NC(=O)NC3CCCCC3)cc1)C(=O)C2(C)C | inactive | 
9 | N[C@@H](CSCCCO)C(=O)O | inactive | 
10 | CCOC(=O)c1ccc(O)cc1 | inactive | 
11 | CN(C)CCN(Cc1ccccc1)c1ccccn1 | inactive | 
12 | O=C(O)c1ccccc1-c1ccc(C(F)(F)F)cc1 | inactive | 
13 | Oc1cn2c(n1)Nc1ccc(Cl)c(Cl)c1C2 | inactive | 
14 | O=S(=O)(O)NC1CCCCC1 | inactive | 
15 | O=C1OC(OC(=O)c2cccnc2Nc2cccc(C(F)(F)F)c2)c2ccccc21 (stereo not given) | inactive | 
16 | COc1ccc(S(=O)(=O)Nc2nnc(CC(C)C)s2)cc1 | inactive | 
17 | NCCNCCNCCN | inactive | 
18 | Cc1ccc2nc(N)[nH]c(=O)c2c1Sc1ccncc1 | inactive | 
19 | NC(=O)NC(=O)Cc1ccccc1 | inactive | 
20 | CN(C)CCOC(C)(c1ccccc1)c1ccccn1 (stereo not given) | inactive | 

Row | SMILES | Potency | activity change, negative = cytotoxicity
21 | N[C@@H](CSSC[C@H](N)C(=O)O)C(=O)O |  | -5.94% [at 0.462 µM] (inactive)
22 | NC(=O)N/N=C/c1ccc([N+](=O)[O-])o1 | inactive | 
23 | Nc1nc2c(ncn2CCC(CO)CO)c(=O)[nH]1 | inactive | 
24 | CC1(C)Oc2ccc(C#N)cc2[C@@H](N2CCCC2=O)[C@@H]1O | inactive | 
25 | C[C@H]1O[C@@H](n2cc(F)c(=O)[nH]c2=O)[C@H](O)[C@@H]1O | inactive | 
26 | CCCCN1CCCC[C@H]1C(=O)Nc1c(C)cccc1C | inactive | 
27 | CC(=O)OCC(=O)[C@@]1(O)CC[C@H]2[C@@H]3CCC4=CC(=O)CC[C@]4(C)[C@H]3C(=O)C[C@@]21C | inactive | 
28 | O=c1cc[nH]c(=S)[nH]1 | inactive | 
29 | CN1CCC[C@@H]1Cc1c[nH]c2ccc(CCS(=O)(=O)c3ccccc3)cc12 | inactive | 
30 | CCCCCCCCCCCCCCCCCCOCC(O)CO (stereo not given) | inactive | 
31 | CS(=O)(=O)c1ccc([C@@H](O)[C@@H](CF)NC(=O)C(Cl)Cl)cc1 | inactive | 
32 | CO/N=C(\C(=O)N[C@@H]1C(=O)N2C(C(=O)O)=C(CSc3nc(=O)c(O)nn3C)CS[C@H]12)c1csc(N)n1 | inactive | 
33 | O=C(O)[C@H](O)c1ccccc1 | inactive | 
34 | c1ccc(CN(CC2=NCCN2)c2ccccc2)cc1 | inactive | 
35 | CCN(CC)CCNC(=O)c1c(C)[nH]c(/C=C2\C(=O)Nc3ccc(F)cc32)c1C | 25.1 µM (active) | 
36 | C[C@@H]1CN(c2c(F)c(F)c3c(=O)c(C(=O)O)cn(C4CC4)c3c2F)C[C@H](C)N1 | inactive | 
37 | CCCCC(CC)COC(=O)c1ccccc1O (stereo not given) | inactive | 
38 | Cc1cc2nc3c(=O)[nH]c(=O)nc-3n(C[C@H](O)[C@H](O)[C@H](O)CO)c2cc1C | inactive | 
39 | CC1CC(OC(=O)C(O)c2ccccc2)CC(C)(C)N1C (stereo not given) | inactive | 
40 | CN1CCOC(c2ccccc2)c2ccccc2C1 (stereo not given) | inactive | 
